From PubChem
CHX counter: Cycloheximide Counterscreen for Small Molecule Inhibitors of Shiga Toxin. cell reporter, cycloheximide protein synthesis inhibition counterscreen. max response, %. 300,000 compounds, 12% hits. AID 2314, 2010; in the data active means max response mostly above about 13%, no sharp cut-off; inactive means mostly below about 14%; further: read at 38.3 µM for the half of the compounds with a filed dose
FMDV antiviral: High Throughput Screening for Foot and Mouth Disease Virus Antivirals; FMDV antiviral cell-based qHTS; Potency, µM (top dose mostly 57.9 µM), usual class: inhibitors; 410,000 compounds, 1.2% hits; calls by dose curve; tested in HEK293T cells; further: read-out not given here; nearly all actives have a fitted effect of over 45% in size
MARV entry inh: qHTS for inhibitors of binding or entry into cells for Marburg Virus; Marburg virus pseudotyped entry inhibition, cell reporter; Potency, µM (series often up to 37.8 µM), hits mostly inhibitors; 300,000 compounds, 1.8% hits; calls by dose curve; tested in HEK293 cells
Lassa entry inh: qHTS for Inhibitors of binding or entry into cells for Lassa Virus. Lassa virus pseudotype entry inhibition, cell reporter. Potency, µM (series often up to 37.9 µM), hits mostly inhibitors. 300,000 compounds, 1.2% hits. AID 540256, 2011; calls by dose curve; tested in HEK293 cells; further: nearly all actives have a fitted effect of over 50% in size
HCV inhibitor: qHTS Assay for Inhibitors of Hepatitis C Virus (HCV). Huh7.5.1 HCVcc-Cre infection, luciferase reporter, 44 h. Potency, µM (highest dose often 41.8 µM), actives largely listed as inhibitors. 340,000 compounds, 3.4% hits; active means well fitted inhibition curve with a large enough effect; inconclusive means small, poorly fitted or top-dose-only effect, or another doubt; inactive means no such curve, though single readings can be large or run the other way
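Whole-lifecycle infectious HCVcc-Cre system; cells 1,000/well, compound then virus (~0.5 moi) added 4 h after plating, 44 h culture. Luciferase read 15 sec following 15 min substrate incubation, room temp.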
Shiga toxin inh: A qHTS for Small Molecule Inhibitors of Shiga Toxin. 290,000 compounds, 9.2% hits. inhibition, % at 38.7 µM. Vero cells, Shiga toxin protein synthesis inhibition reporter; in the data active means inhibition mostly above about 28%, no sharp cut-off; inactive means mostly below about 43%
Numbers stand for hits; – = inactive; ? = inconclusive; · = not tested or not shown; [ ] = another dose, or the depositor's remark. This is a sample that favours compounds with a hit; in the whole collection about 13% have one here.

SMILES | CHX counter | FMDV antiviral | MARV entry inh | Lassa entry inh | HCV inhibitor | Shiga toxin inh
O=C(O)c1ccccc1C(=O)Nc1nc(-c2ccc3ccccc3c2)cs1 | 36.4 | – | · | · | ? | 65.9
COc1cc(CN2CCCC(C(=O)c3ccc(C(C)(C)C)cc3)C2)cc(OC)c1O (stereo unspecified) | 18 | – | ? | ? | ? | –
Cc1ccc(CNc2ccc(N3CCOCC3)c(Cl)c2)cc1 | 22.2 | – | – | – | – | 29.6
O=C(NCCCN1CCCCC1)c1ccc2c(c1)ncn2C1CCCC1 | – | – | – | – | – | –
Cn1c(CN2CCOCC2)nc2cc(NC(=O)c3ccccc3Cl)ccc21 | – | · | – | – | – | –
OCCNc1c2ccccc2nc2c(F)c(F)c(F)c(F)c12 | – | 22µM | ? | ? | ? | –
O=C(Cc1ccccc1F)Nc1nc(-c2ccc(F)cc2)cs1 | 26 | – | ? | 4.5µM | – | 64
CCC(C)(C)c1ccc(OCCCC[n+]2ccc(C)cc2)c(C(C)(C)CC)c1 | – | ? | 21µM | ? | ? | –
COc1ccc(C)cc1NC(=O)c1cc2ccccc2cc1OCC(=O)NCc1ccco1 | 30 | – | – | – | ? | –
Cc1cccc(NC(=O)CSCC(=O)Nc2cc(S(=O)(=O)N3CCOCC3)ccc2OC(C)C)c1 | · | – | – | – | – | ·
COc1cccc2c(=O)ccoc12 | 12.4 | – | – | – | – | –
CCc1cccc2c(C(=O)COC(=O)c3ccccc3)c[nH]c12 | 21.1 | – | – | – | ? | 76.2
CC(NC(=S)NC(=O)c1ccccc1)c1ccccc1 (stereo unspecified) | · | – | · | · | – | ·
COc1ccccc1Nc1nc(Cl)c(C=O)s1 | 48 | – | – | – | – | –
COc1ccc(CCC(C)NC2C3CC4CC(C3)CC2C4)cc1 (stereo unspecified) | – | – | – | ? | ? | –
O=C(N[C@@H](Cc1ccccc1)C(=O)CCl)OCc1ccccc1 | · | 32µM | 16µM | 3.3µM | ? | ·
Cc1cc(N2CCOCC2)nc2cc(O)ccc12 | 36.9 | – | · | · | – | 54.3
Cc1ccc(NC(=O)c2nc(S(=O)(=O)Cc3ccc(F)cc3)ncc2Cl)cc1C | · | 28µM | ? | ? | · | ·
CC(OC(=O)c1ccco1)C(=O)Nc1nc(-c2ccccc2)cs1 (stereo unspecified) | · | – | 11µM | 10µM | ? | ·
CCCC(=O)Nc1ccc(C(=O)n2ccc(C)n2)cc1 | 11 | – | – | – | – | –
Cc1cc(N/N=C/c2ccc(O)cc2O)nc(-n2nc(C)cc2C)n1 | – | ? | 3.7µM | 7.3µM | ? | –
CCn1c(=O)n(CC)c2cc(NC(=O)c3ccccc3Cl)ccc21 | – | – | · | · | ? | –
COc1ccc(CCN2C(=O)N(c3ccc(F)cc3)C(=O)C2CC(=O)Nc2ccc(F)c(F)c2)cc1 (stereo unspecified) | · | – | ? | – | · | ·
O=[N+]([O-])c1cccc(/C=N/Nc2nccnc2Cl)c1 | 42.1 | – | – | – | – | 76.7
COc1ccc(Cn2c(C(=O)O)c(CNCc3ccc(C)o3)c3ccc(C)cc32)cc1 | · | – | · | ? | · | ·
SMILES | CHX counter | FMDV antiviral | MARV entry inh | Lassa entry inh | HCV inhibitor | Shiga toxin inh
Fc1ccc(CSc2ncnc3ccccc23)cc1 | – | – | ? | – | – | –
CC/C(=N\NC(=O)c1cc(C)oc1C)c1ccc(OC(F)F)cc1 | · | – | · | · | · | ·
Cc1ccc(S(=O)(=O)N2CCN(C(=O)CSc3ncn[nH]3)CC2)cc1 | · | – | ? | – | – | ·
COC(=O)C(O)(c1ccc(NC(=O)NC2CCCCC2)cc1)C(F)(F)F (stereo unspecified) | 35 | – | ? | ? | – | 39
N#C/C(=C(/O)c1cccs1)c1nc2ccccc2[nH]1 | – | – | · | · | – | –
Cc1ccc2nc(-c3ccc(C#N)cc3)c(Cc3ccccc3C(F)(F)F)n2c1 | · | – | · | · | · | ·
Cc1ccc2cc(C)c(SCC#N)nc2c1 | – | – | – | – | ? | –
CC(=O)c1cccc(NC(=O)COC(=O)CCc2ccc(S(=O)(=O)N3CCOCC3)cc2)c1 | – | – | – | ? | – | –
CCOc1ccccc1C(=O)NCC(=O)OCc1csc(CC(=O)Nc2ccc(C)cc2)n1 | · | – | – | – | – | ·
O=C(NC(=S)Nc1nc(-c2ccc(Br)cc2)cs1)c1ccco1 | – | – | ? | – | – | –
O=C1c2ccccc2C(=O)C1c1ccc2ccccc2n1 | 34.3 | ? | ? | 5.8µM | – | 78.5
Cc1cc(NC(=O)c2cccc(F)c2)ncc1NC(=O)c1ccco1 | 21 | – | ? | – | – | –
O=C(CSc1nc(-c2ccccc2)cs1)NCc1ccco1 | 22 | – | ? | – | – | 44
COc1ccc2nc(NC(=O)c3cc(=O)c4cc(C)c(C)cc4o3)sc2c1 | · | – | – | – | · | ·
CCC(C)(C)NC(=O)CCCSc1nc2ccccc2s1 | 60.6 | – | – | ? | – | 118.1
COCCNC(=S)Nc1cc2oc3ccccc3c2cc1OC | 15.6 | – | – | – | ? | –
O=C(CN1C(=O)S/C(=C/c2ccc(N3CCOCC3)cc2)C1=O)N1CCOCC1 | 17 | – | ? | – | – | 36
O=C(CCCCCNC(=O)c1ccccc1)N/N=C/c1ccccc1O | 25.1 | – | – | ? | – | –
Cc1ccc(/C=C/C(=O)Nc2nnc(C)s2)o1 | – | – | – | – | – | 61.2
COc1ccc(C2=NN(c3ccc(C(=O)O)cc3)C(c3ccc(OC)c(OC)c3)C2)cc1 (stereo unspecified) | 38.6 | – | – | – | – | 52.9
Cc1cc(C(=O)COC(=O)C2=COCCO2)c(C)n1-c1ccc2c(c1)OCO2 | 66 | – | – | – | – | 138
CCOc1ccc(-c2nnc(SCC(=O)N3CCCC3)o2)cc1 | – | – | – | – | – | –
CCCS(=O)(=O)NC(=O)C1(C)CCN(C(=O)Cc2ccc3ccccc3c2)C1 (stereo unspecified) | · | – | · | · | · | ·
O=C(CCCSc1nc2ccccc2[nH]1)NCc1ccccc1F | – | – | – | – | – | –
CCCCC/C(=N\NC(=O)Nc1ccccc1)c1ccccc1 | – | – | ? | – | – | –
CCc1ccccc1N(C)S(=O)(=O)c1cc(-c2cc(C)no2)ccc1OC | – | – | · | · | 14.1µM | –
CN(CC(=O)Nc1ccccc1Cl)C(=O)COC(=O)c1ccc(S(=O)(=O)C(F)F)cc1 | · | – | – | – | – | ·
NC(=O)NC(=O)C(Nc1ccc(N2CCCCC2)cc1)c1ccccc1 (stereo unspecified) | 51.3 | – | ? | – | – | 121.4
Cc1cc(=O)[nH]c(NN=C2CCCCC2C)n1 (stereo unspecified) | · | – | – | – | – | ·
